Drawing on the supplement of paper PMC6555819, this text covers PBM binding z-score for 40 sequences.

For the first assay, the system named is PPARg:RXRa IVT, anti-PPARg (NR concentration 270 nM, RXRa partner concentration 90 nM). Put plainly: PBM binding z-score (relative to random genomic background probes); higher = stronger binding; sequences stand for … in GC…GCGATTGACAGCGTAGAATGAAGG
The method in brief: (§1)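 Ligand-free nuclear receptor dimers were bound for 1 h to custom Agilent 4×180K protein-binding microarrays. Detection used antibodies against each partner (one per run). Binding z-scores rest on regression-normalized fluorescence, with random background probes as the reference.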
As to CTCGAAAGGTCGGTTGAGGTGAGAATACGGATAA, the PBM binding z-score came out at 0.993.

In the case of TCTGCTAGGTCAGCTGGTCAGCTAACGAGCTGCC, the PBM binding z-score amounted to 2.82.

GCTTGTAGATCATGGTTAAGAAAGACTAAGCTAA registered a PBM binding z-score of 0.283.

Regarding TCTGCTAGGTCAGTTTGTCAGCTAACGAGCTGCC, the PBM binding z-score is 2.5.

Consider TCATATAGGTAAATGCTAGTTGAAAGTCCGATCT, for which the PBM binding z-score was found to be 2.25.

TCTCGGAGGACACGTAAGGTCAGAGCTCGACATC: the PBM binding z-score came to 0.521.

ATGTCTAGGTAAAGATAGTTCAGTGAATGCAAAT registered a PBM binding z-score of 1.51.

In turn, TATACAGGGTCAAAGTCCAGAGTACGAATGTCGA yielded a PBM binding z-score of 4.52.

In the case of GGAACCAGGGCAAGTTGATAGCAGAGTTTGATGG, the PBM binding z-score was found to be 3.75.

CCTAGCAGGCCAGGGTCACTGAAGCATTTCGCTT showed a PBM binding z-score of 1.16.

For CGTCCAAGGTCAATGCTAGGACAGTGAAAGCATT, the PBM binding z-score turned out to be 3.24.

CCTACTGGGCCATTCATAGGTCATTGATCATATG returned a PBM binding z-score of 3.82.

In turn, CGAACTAGGTGATCCAGGACAGTGAATACATTGA yielded a PBM binding z-score of 5.54.

On to ACTAGCAGGTCAAGTTTGGGTCACTCAAACAAAG, for which the PBM binding z-score was determined as 4.73.

As for TCTCGTAGATCAAGCAGGTTAAGAAAGCCTGAGT, the PBM binding z-score is -0.598.

GCTGCTAGGTCAGTTTGGTCAGCTAACGGGTACG: the PBM binding z-score stood at 2.

In turn, CCTACTGGGCCATCAGATCATTGATATCAACGTT yielded a PBM binding z-score of 3.97.

The sequence CCGAGTGGGGCAGAAAGGTTACCATACCATCCGG had a PBM binding z-score of 1.76.

Take AGTCAAAGTTCACTAGGTAACCTAAGATTCAGCT: the PBM binding z-score stood at 5.17.

Turning to TCTAGCAGGCCCGAGGGTCACTCAAGAGGTACGG, the PBM binding z-score was -0.284.

As to TCGACTAGGTTACCAATGGGGCATTCAGCTTTCT, the PBM binding z-score worked out at 2.87.

In turn, GCGACTGGGGCATCAGCAGGTTAGCATAACTTAA yielded a PBM binding z-score of 2.57.

TTACCAAGGTGAGCTGAGCTCGTTGATCCAACTC displayed a PBM binding z-score of 1.2.

In turn, AGAACGAGGGCAATAAGTTGATAGCACGGGTGGC had a PBM binding z-score of 2.3.

CGTCAAAGATCAACTAAGGTAACGTAAAGCACGC had a PBM binding z-score of 0.5.

Sequence AGAACGAGGGCAAGCTGAGTTGATAGCAGAGTAG came in with a PBM binding z-score of 2.42.

In the case of TTACCAAGGTGAAGGGTCGTTGATGCACGCCTTG, the PBM binding z-score was 4.

CCGACTGGGGCAGAACGGTTACCATACCATCCGG had a PBM binding z-score of 0.551.

Sequence TCATATAGGTGAATGCTAGGTGAAAGTCCGATCT came in with a PBM binding z-score of 5.78.

Turning to TGGCCTAGGTCATTGGGCCAGTATAGTACGCATC, the PBM binding z-score came to 3.78.

Regarding TCTTGTAGGTCAAGCAGGTTAAGAAAGCCTGAGT, the PBM binding z-score stood at 8.12.

On to ATCGAAAGGTCGAGGTGATTATAGAGAAAGGGAA, for which the PBM binding z-score was determined as 2.16.

Sequence CGAACGAGGGCATGGGTTGATAGCAAATGCCGAT had a PBM binding z-score of 2.69.

TTATATAGGTAAACAGGTGAAAGTCCGTAAGTTA came in with a PBM binding z-score of 6.8.

In turn, CCTACTGGGCCAAAAAGGTCATTGAGGCCGATAA gave a PBM binding z-score of 3.88.

On to CCTACTGGGCCAAAGGTCATTCATTCCAATGCTC, for which the PBM binding z-score was 6.63.

TAGCCTACGTCAGATCGGGCCAGTATACGCTATA: the PBM binding z-score was -0.466.

Take ATCTCTAGGAAACAAGTTCAGTGAAAGAGAGGAC: the PBM binding z-score was determined as 0.373.

Regarding CCAACTAGGTCAGAACAGGACAGTGAAGGATGAT, the PBM binding z-score is 6.66.

For CCGACTGCGGCATAAGGTTACCATAAGCCAGCCC, the PBM binding z-score is -0.677.

In the next assay the test system is PPARg DBDmut:RXRa IVT, anti-PPARg (DBD mutation: PPARg1 K132A/R137A, NR concentration 270 nM, RXRa partner concentration 90 nM). Described as above. The method in brief:
as §1
As for CTCGAAAGGTCGGTTGAGGTGAGAATACGGATAA, the PBM binding z-score amounted to 0.334.

On to TCTGCTAGGTCAGCTGGTCAGCTAACGAGCTGCC, for which the PBM binding z-score is -0.25.

GCTTGTAGATCATGGTTAAGAAAGACTAAGCTAA displayed a PBM binding z-score of 0.687.

Turning to TCTGCTAGGTCAGTTTGTCAGCTAACGAGCTGCC, the PBM binding z-score amounted to 0.124.

Sequence TCATATAGGTAAATGCTAGTTGAAAGTCCGATCT returned a PBM binding z-score of 1.08.

As to TCTCGGAGGACACGTAAGGTCAGAGCTCGACATC, the PBM binding z-score came to 0.00634.

For ATGTCTAGGTAAAGATAGTTCAGTGAATGCAAAT, the PBM binding z-score is 0.413.

Sequence TATACAGGGTCAAAGTCCAGAGTACGAATGTCGA yielded a PBM binding z-score of 3.19.

In turn, GGAACCAGGGCAAGTTGATAGCAGAGTTTGATGG returned a PBM binding z-score of 0.246.

In turn, CCTAGCAGGCCAGGGTCACTGAAGCATTTCGCTT came in with a PBM binding z-score of -1.43.

CGTCCAAGGTCAATGCTAGGACAGTGAAAGCATT: the PBM binding z-score is -0.452.

As for CCTACTGGGCCATTCATAGGTCATTGATCATATG, the PBM binding z-score amounted to 0.954.

CGAACTAGGTGATCCAGGACAGTGAATACATTGA gave a PBM binding z-score of 1.12.

The sequence ACTAGCAGGTCAAGTTTGGGTCACTCAAACAAAG showed a PBM binding z-score of 0.847.

On to TCTCGTAGATCAAGCAGGTTAAGAAAGCCTGAGT, for which the PBM binding z-score is -0.611.

For the sequence GCTGCTAGGTCAGTTTGGTCAGCTAACGGGTACG, the PBM binding z-score was -0.859.

Sequence CCTACTGGGCCATCAGATCATTGATATCAACGTT had a PBM binding z-score of 0.261.

Sequence CCGAGTGGGGCAGAAAGGTTACCATACCATCCGG had a PBM binding z-score of -1.17.

AGTCAAAGTTCACTAGGTAACCTAAGATTCAGCT came in with a PBM binding z-score of 0.689.

Consider TCTAGCAGGCCCGAGGGTCACTCAAGAGGTACGG, for which the PBM binding z-score was -0.445.

The sequence TCGACTAGGTTACCAATGGGGCATTCAGCTTTCT displayed a PBM binding z-score of 0.333.

GCGACTGGGGCATCAGCAGGTTAGCATAACTTAA came in with a PBM binding z-score of -1.06.

TTACCAAGGTGAGCTGAGCTCGTTGATCCAACTC: the PBM binding z-score worked out at 0.0399.

Consider AGAACGAGGGCAATAAGTTGATAGCACGGGTGGC, for which the PBM binding z-score is 0.463.

Sequence CGTCAAAGATCAACTAAGGTAACGTAAAGCACGC displayed a PBM binding z-score of 0.6.

Sequence AGAACGAGGGCAAGCTGAGTTGATAGCAGAGTAG returned a PBM binding z-score of 0.0132.

TTACCAAGGTGAAGGGTCGTTGATGCACGCCTTG gave a PBM binding z-score of 0.187.

Take CCGACTGGGGCAGAACGGTTACCATACCATCCGG: the PBM binding z-score is -1.28.

Take TCATATAGGTGAATGCTAGGTGAAAGTCCGATCT: the PBM binding z-score was 1.9.

As for TGGCCTAGGTCATTGGGCCAGTATAGTACGCATC, the PBM binding z-score was -0.594.

As for TCTTGTAGGTCAAGCAGGTTAAGAAAGCCTGAGT, the PBM binding z-score came out at 1.76.

For the sequence ATCGAAAGGTCGAGGTGATTATAGAGAAAGGGAA, the PBM binding z-score came to 1.08.

CGAACGAGGGCATGGGTTGATAGCAAATGCCGAT returned a PBM binding z-score of -0.338.

As to TTATATAGGTAAACAGGTGAAAGTCCGTAAGTTA, the PBM binding z-score was found to be 2.26.

Consider CCTACTGGGCCAAAAAGGTCATTGAGGCCGATAA, for which the PBM binding z-score was -0.547.

The sequence CCTACTGGGCCAAAGGTCATTCATTCCAATGCTC displayed a PBM binding z-score of 2.52.

Turning to TAGCCTACGTCAGATCGGGCCAGTATACGCTATA, the PBM binding z-score was -1.21.

As for ATCTCTAGGAAACAAGTTCAGTGAAAGAGAGGAC, the PBM binding z-score was determined as 0.113.

Sequence CCAACTAGGTCAGAACAGGACAGTGAAGGATGAT yielded a PBM binding z-score of 2.08.

As to CCGACTGCGGCATAAGGTTACCATAAGCCAGCCC, the PBM binding z-score is -0.568.
